# TIM10 inh = growth inhibitors of TIM10 yeast strain; actives 1.4% (n = 330,000); inhibition, % at 10 µM; AID 463195; S. cerevisiae TIM10 strain growth, BacTiter-Glo luminescence, 24 h;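 active = inhibition of 40% or more at the single tested concentration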;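 also: wild-type TIM10 isogenic control strain grown at permissive 25 °C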
# SKKanGAS inh = blocks kanamycin growth of S. pyogenes SKKanGAS strain; BacTiter-Glo, 6 h; inhibition, % at 7.5 µM; actives 1.3% (n = 300,000); AID 1662;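 active = mean replicate score, as percent of positive control median, at least 50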;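 also: strain carries kanamycin resistance gene driven by streptokinase promoter and grows in 40 µg/ml kanamycin; loss of luminescence reflects streptokinase promoter inhibition or plain growth inhibition; 0% = median of DMSO wells and 100% = positive control at its reference dose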
# tim10-1 inh = tim10-1 yeast growth inhibition. S. cerevisiae tim10-1 ts strain growth, BacTiter-Glo, 24 h. inhibition, % at 20 µM. actives 2.2% (n = 330,000);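 active = inhibition of at least 40%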;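 also: mutant grown at 25 °C; 0% = DMSO wells with yeast and 100% = wells holding no yeast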
# ATG4B inhibitor = inhibitors of human ATG4B cysteine protease. Q9Y4P1. ATG4B cleavage of LC3-PLA2, NBD-HPC fluorescence, 1 h. inhibition, % at 8.33 µM. actives 0.51% (n = 340,000). AID 504462; in the data active = inhibition above about 40%
# Target sequence (Q9Y4P1 whole entry, looked up): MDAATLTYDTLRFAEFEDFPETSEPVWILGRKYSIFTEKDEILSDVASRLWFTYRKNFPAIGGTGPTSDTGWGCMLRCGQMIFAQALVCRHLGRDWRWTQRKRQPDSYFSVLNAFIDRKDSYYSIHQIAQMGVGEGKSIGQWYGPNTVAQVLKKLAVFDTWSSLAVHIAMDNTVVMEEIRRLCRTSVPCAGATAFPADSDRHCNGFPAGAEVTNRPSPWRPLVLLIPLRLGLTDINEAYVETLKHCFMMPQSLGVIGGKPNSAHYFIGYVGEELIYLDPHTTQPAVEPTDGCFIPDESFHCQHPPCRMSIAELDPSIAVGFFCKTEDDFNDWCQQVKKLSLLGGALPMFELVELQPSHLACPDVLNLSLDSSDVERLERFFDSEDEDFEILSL
# PfHsp90 yeast 2 = inhibits growth of yeast expressing Plasmodium falciparum Hsp90; S. cerevisiae expressing PfHsp90, BacTiter-Glo ATP, 48 h; yeast lacking PDR1 and PDR3 efflux regulators; inhibition, % at 9.4 µM; actives 0.32% (n = 310,000);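 active = every replicate shows inhibition above about 80%, whatever the replicate mean, limit read from the data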;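 also: 0% = DMSO neutral controls and 100% = 20 µM radicicol positive controls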
# tim23-1 inh = growth inhibitors of tim23-1 mutant yeast | S. cerevisiae tim23-1 growth, BacTiter-Glo luminescence, 24 h | inhibition, % at 20 µM | actives 1.3% (n = 330,000);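 active = growth inhibition of the mutant yeast at or above 50%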;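 also: temperature-sensitive mutant grown at 25 °C; plate controls were DMSO-treated mutant yeast for no effect and medium wells lacking yeast for full effect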
# Starred values were filed as active, the others as inactive; u = inconclusive; x = not tested or not shown. Shown are actives, neighbours in structure and some others; about 4.7% of the full set was active somewhere.
SMILES,TIM10 inh,SKKanGAS inh,tim10-1 inh,ATG4B inhibitor,PfHsp90 yeast 2,tim23-1 inh
COc1cccc(C(=O)Nc2cc(C)ccc2NC(=O)COc2ccccc2)c1,5,-5,9,0,4,5
Cc1cccc(OCC(=O)N/N=C\C=C\c2ccc3c(c2)OCO3)c1C,-5,-1,10,-12,0,4
CC1(c2ccccc2)CC(C)(C)N2C(=O)C3(C(C#N)=C(N)Oc4cc(O)ccc43)c3cccc1c32 (stereo not given),4,32,24,-18,-12,13
COc1cc(NC(=O)CSc2ncnc3sc4c(c23)CCCC4)c(C(=O)O)cc1OC,13,55*,1,15,15,8
O=C(CN1c2ccccc2Sc2ccccc21)NNC(=O)Nc1cccc(Cl)c1,11,50*,23,25,-28,29
CCC(=O)Nc1nc2ccccc2n1CCN1CCOCC1,1,-3,10,-5,12,3
CCCCn1c(O)c(N=NC(=O)c2ccccc2NS(=O)(=O)c2cccs2)c2ccccc21,15,71*,13,-10,-14,0
Cc1sc2ncnc(N/N=C/c3ccccc3O)c2c1C,x,94*,x,-9,101*,x
N=C1S/C(=C\c2ccc(-c3cccc(Cl)c3)o2)C(=O)N1c1nccs1,x,131*,x,12,-56,x
CCCCCn1c2c(c(=N)c3ccccc31)CCC2,-10,1,2,4,6,-12
O=C(Nc1nc2ccc(Br)cc2s1)c1ccco1,13,-4,25,-7,-24,33
CNC(=O)c1c(NC(=O)c2ccc(N3C(=O)CCC3=O)cc2)sc2c1CCC(C)C2 (stereo not given),-5,61*,29,2,0,30
O=C(Nc1cccc(-c2csc(Nc3ccc(Cl)cc3)n2)c1)c1ccccc1,39,91*,21,20,25,39
Cc1ccc(NS(=O)(=O)c2ccc(N3CCN(c4ccc(O)cc4)CC3)c([N+](=O)[O-])c2)c(C)c1,-10,39,-18,-7,96*,20
COCCCn1c(CCC(=O)O)ccc1-c1cccs1,-10,0,17,5,-45,7
O=C(Nc1nc(-c2ccccn2)cs1)c1ccc([N+](=O)[O-])o1,-7,2,23,-9,3,3
N/C(=N\OCc1ccccc1)c1nonc1N,10,2,1,5,-4,8
O=C(NC1CC1)c1cc(Cl)nc2ccccc12,0,x,-1,6,8,-9
CCC1=NN(C(=O)c2ccc(C)cc2)C(O)(c2ccc(Br)cc2)C1 (stereo not given),9,-4,30,3,1,38
Fc1ccc(NC(=S)Nc2cccc3cnccc23)cc1,19,5,3,-6,26,-5
Cc1ccc(Cn2cc(/C=N/NC(=O)Cc3nnc(NC(=O)c4ccc(C)cc4)s3)c3ccccc32)cc1,6,58*,-2,4,-2,-11
Cc1cc(C(=O)NCC(=O)OC(C(=O)Nc2cc(C(F)(F)F)ccc2Cl)c2ccccc2)ccc1[N+](=O)[O-] (stereo not given),24,53*,13,-11,2,17
Cc1cc(C)cc(OCC(=O)NNC(=S)NC(=O)C2CC2)c1,-13,87*,23,-10,u,14
Cc1nn(-c2ccccn2)c2c1C(=O)CC(C)(C)C2N=[N+]=[N-] (stereo not given),x,x,x,-1,8,x
CC12CCC(CC1)C(C)(C)O2,x,100*,x,-6,15,x
SMILES,TIM10 inh,SKKanGAS inh,tim10-1 inh,ATG4B inhibitor,PfHsp90 yeast 2,tim23-1 inh
CNC(=O)c1c(NC(=O)c2ccc(N3C(=O)CCC3=O)cc2)sc2c1CCCC2,7,7,13,-3,-42,16
Cc1ccc(Cc2cnc(N3C(=N)SC(c4ccccc4)C3=O)s2)cc1 (stereo not given),28,104*,35,-1,-16,10
COc1cc(/C=N/NC(=S)NCCN2CCOCC2)cc(OC)c1OC,-2,2,2,-8,-18,10
Cc1ccc2c(C)c(C(=O)Nc3ccc(S(=O)(=O)Nc4onc(C)c4C)cc3)oc2c1,17,65*,6,-21,-8,16
O=C(N/N=C/c1c(O)ccc2ccccc12)Nc1ccccc1,14,93*,-3,-10,x,10
COCCNC(=O)[C@H]1N2C(=O)c3c(ccc(OC)c3OC)C2SC1(C)C (stereo not given in full),0,-2,13,3,17,13
Cc1cccc(N=C2NN=C(c3ccc4c(c3)OCCO4)CS2)c1,22,12,29,23,-10,27

# High-throughput results deposited in PubChem by several laboratories.
